# Test results as given in publication PMC5540273 (PLoS ONE, 2017).
# “And” between values parts separate entries of the source, which are not always exact repeats. Equal values may be shown once. Read-outs that look alike come from different tables or passages of the source.
# How the values were obtained:
# Settings in all cases: concentration: 1 μM, replicates: in singlicate, n = 1
# EPHA3 = system: EPHA3
# EPHA4 = system: EPHA4
# EPHA5 = system: EPHA5
# EPHA6 = system: EPHA6
# EPHA7 = system: EPHA7
# EPHA8 = system: EPHA8
# EPHB1 = system: EPHB1
# EPHB2 = system: EPHB2
# EPHB3 = system: EPHB3
# EPHB4 = system: EPHB4
# 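Also: KINOMEscan kinase panel screen.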
SMILES,%Inh (EPHA3),%Inh (EPHA4),%Inh (EPHA5),%Inh (EPHA6),%Inh (EPHA7),%Inh (EPHA8),%Inh (EPHB1),%Inh (EPHB2),%Inh (EPHB3),%Inh (EPHB4),%Inh (EPHA3; 1 µM),%Inh (EPHA4; 1 µM),%Inh (EPHA6; 1 µM),%Inh (EPHA7; 1 µM),%Inh (EPHA8; 1 µM),%Inh (EPHB1; 1 µM),%Inh (EPHB3; 1 µM),%Inh (EPHB4; 1 µM),%Inh (EPHA5; 1 µM),%Inh (EPHB2; 1 µM)
NS(=O)(=O)c1cccc(-c2ccc3ncc(N4CCOCC4)nc3c2)c1 [GSK1535721],11%,8%,0%,8%,3%,11%,5%,6%,9%,17%,–,–,–,–,–,–,–,–,–,–
Cc1nnc(-c2ccc(C)c(-c3ccc(C(=O)Nc4ccc(NS(C)(=O)=O)cc4)cc3)c2)o1 [GW702865],8%,0%,0%,0%,0%,3%,6%,10%,0%,5%,–,–,–,–,–,–,–,–,–,–
O=c1cc(N2CCOCC2)nc2n(Cc3cccc4ccccc34)ccn12 [GSK2333389],0%,14%,0%,8%,5%,9%,10%,0%,11%,5%,–,–,–,–,–,–,–,–,–,–
NCCNS(=O)(=O)c1ccc(-c2ccnc3[nH]ccc23)cc1 [GSK977617],–,–,0%,–,–,–,–,0%,–,–,52% and 31%,6% and 0%,5% and 0%,16% and 15%,13% and 16%,23% and 15%,11% and 0%,11% and 1%,–,–
C[C@@H](Oc1cc(-n2cnc3ccc(NC(=O)NC(C)(C)C)cc32)sc1C(N)=O)c1ccccc1Cl [GSK346294],26%,3%,0%,5%,17%,27%,14%,15%,18%,7%,–,–,–,–,–,–,–,–,–,–
NCC(NC(=O)c1cc(-c2cn[nH]c2)c(-c2ccnc3[nH]ccc23)s1)c1ccccc1.O=C(O)C(F)(F)F.O=C(O)C(F)(F)F (stereo not drawn) [GSK1325775],31%,0%,0%,0%,0%,7%,13%,0%,1%,0%,–,–,–,–,–,–,–,–,–,–
CNc1ncnc2[nH]ncc12 [SKF-18355],11%,0%,0%,0%,0%,29%,0%,0%,0%,0%,–,–,–,–,–,–,–,–,–,–
CC(C)(CN)c1nc(-c2ccc(Cl)c(O)c2)c(-c2ccncc2)[nH]1.O=C(O)C(F)(F)F [SB-477794],–,–,–,–,–,–,–,–,–,–,50% and 61%,42% and 23%,74% and 63%,35% and 20%,87% and 85%,45% and 20%,35% and 14%,24% and 38%,0% and 2%,37% and 30%
CN1c2ccc(CNc3ccc(F)cc3)cc2-c2c(cnn2C)S1(=O)=O,0%,0%,0%,0%,0%,0%,0%,17%,0%,1%,–,–,–,–,–,–,–,–,–,–
Nc1nc(-c2ccc3c(N)n[nH]c3c2)cc(N2CCCC2)n1 [GSK2227430],3%,5%,0%,6%,0%,6%,0%,0%,13%,10%,–,–,–,–,–,–,–,–,–,–
COc1cc(Nc2nccc(N3CCC(NC(=O)c4cccc(NC(C)=O)c4)C3)n2)cc(OC)c1OC (stereo not drawn) [GSK1379754],0%,9%,6%,20%,11%,26%,15%,0%,17%,12%,–,–,–,–,–,–,–,–,–,–
O=C(NOCC1CC1)c1ccc(F)c(F)c1Nc1ccc(I)cc1Cl,0%,0%,1%,0%,0%,0%,0%,0%,0%,0%,–,–,–,–,–,–,–,–,–,–
COc1ccc(Nc2nccc(N3CCC(NC(=O)Nc4cc(C)ccc4C)C3)n2)cc1 (stereo not drawn) [GSK1379741],0%,12%,0%,0%,5%,2%,14%,27%,8%,9%,–,–,–,–,–,–,–,–,–,–
O=C(NCCNc1ccnc(Nc2ccc(F)cc2)n1)Nc1ccccc1F [GSK1379880],0%,6%,0%,0%,2%,21%,38%,0%,0%,0%,–,–,–,–,–,–,–,–,–,–
CC(=O)Nc1ccc(COc2ccc(Nc3ccnc4cc(-c5ccccn5)ccc34)cc2)cc1.Cl [GW440148],17%,3%,0%,8%,0%,17%,0%,0%,8%,10%,–,–,–,–,–,–,–,–,–,–
O=C(Nc1n[nH]c2cc(-c3cccc(F)c3)ccc12)C1CC1 [SB-735464],17%,24%,0%,14%,14%,13%,0%,0%,20%,21%,–,–,–,–,–,–,–,–,–,–
c1ccc(-c2n[nH]cc2-c2ccnc3ccccc23)nc1 [GW271431],14%,2%,0%,1%,6%,9%,32%,0%,7%,11%,–,–,–,–,–,–,–,–,–,–

SMILES,%Inh (EPHA3),%Inh (EPHA4),%Inh (EPHA5),%Inh (EPHA6),%Inh (EPHA7),%Inh (EPHA8),%Inh (EPHB1),%Inh (EPHB2),%Inh (EPHB3),%Inh (EPHB4),%Inh (EPHA3; 1 µM),%Inh (EPHA4; 1 µM),%Inh (EPHA6; 1 µM),%Inh (EPHA7; 1 µM),%Inh (EPHA8; 1 µM),%Inh (EPHB1; 1 µM),%Inh (EPHB3; 1 µM),%Inh (EPHB4; 1 µM),%Inh (EPHA5; 1 µM),%Inh (EPHB2; 1 µM)
O=C(c1ccc(-c2cc(-c3c[nH]nc3-c3ccccn3)ccn2)cc1)N1CCOCC1 [GW812171],17%,33%,1%,6%,0%,0%,13%,0%,16%,0%,–,–,–,–,–,–,–,–,–,–
O=C1Cc2cc(Nc3nc(NCc4cccc(S(=O)(=O)C(F)(F)F)c4)ncc3C(F)(F)F)ccc2N1,0%,0%,10%,0%,0%,0%,0%,0%,1%,8%,–,–,–,–,–,–,–,–,–,–
COc1ccc(CNC(=O)NC2CCN(c3ccnc(Nc4ccc(OC)cc4)n3)C2)cc1 (stereo not drawn) [GSK1379727],0%,10%,0%,2%,0%,1%,6%,0%,7%,11%,–,–,–,–,–,–,–,–,–,–
COc1ccc(Nc2nccc(N3CCC(NC(=O)Nc4cccc(C(C)=O)c4)C3)n2)cc1 (stereo not drawn) [GSK1379731],0%,6%,0%,0%,0%,9%,0%,0%,9%,5%,–,–,–,–,–,–,–,–,–,–
Cc1nnc(-c2ccc3ncc(-c4ccc(S(C)=O)cc4)n3c2)o1 (stereo not drawn),2%,8%,11%,22%,1%,1%,0%,18%,12%,0%,–,–,–,–,–,–,–,–,–,–
Cc1ccc(C(=O)NCC(N)=O)cc1-n1c(C)cc(OCc2ccc(F)cc2F)c(Br)c1=O,0%,12%,0%,27%,18%,15%,20%,19%,25%,27%,–,–,–,–,–,–,–,–,–,–
Cc1cccc(-c2nc(Nc3ccc4ncsc4c3)c3ccccc3n2)n1 [GW867588],22%,21%,6%,21%,0%,4%,30%,0%,22%,0%,–,–,–,–,–,–,–,–,–,–
CCn1cnc2c(N)ncnc21 [GW345098],0%,7%,16%,17%,3%,1%,7%,0%,17%,14%,–,–,–,–,–,–,–,–,–,–
CC(C)(C)n1cnc2c(N)ncnc21 [SKF-97359],0%,0%,0%,0%,0%,7%,0%,0%,0%,0%,–,–,–,–,–,–,–,–,–,–
COc1cc2ncn(-c3cc(OCc4sccc4Cl)c(C(N)=O)s3)c2cc1OC [GSK448459],0%,0%,0%,2%,0%,11%,3%,9%,6%,0%,–,–,–,–,–,–,–,–,–,–
Cc1ccc(NC(=O)c2ccnc(N3CCN(C)CC3)c2)cc1-c1ccc(C(=O)NCC2CC2)cc1 [GW775604],0%,7%,0%,4%,0%,18%,0%,0%,7%,0%,–,–,–,–,–,–,–,–,–,–
O=c1cc(N2CCOCC2)nc2n(Cc3cccc(C(F)(F)F)c3)ccn12 [GSK2297543],0%,6%,0%,0%,0%,2%,24%,0%,3%,7%,–,–,–,–,–,–,–,–,–,–
Cl.Oc1cccc(Nc2ccnc3cc(-c4ccncc4)ccc23)c1 [GW494601],76%,84%,95.3%,88%,0%,97%,96.2%,70%,27%,94.2%,–,–,–,–,–,–,–,–,–,–
Cc1nnc(-c2ccc3occ(-c4ccc(C(C)O)cc4)c3c2)o1 (stereo not drawn),0%,30%,0%,52%,3%,0%,9%,15%,12%,13%,–,–,–,–,–,–,–,–,–,–
O=C(NCCNc1ccnc(Nc2ccc(F)cc2)n1)c1cc2ccccc2s1 [GSK1379874],0%,0%,0%,0%,6%,18%,0%,0%,12%,0%,–,–,–,–,–,–,–,–,–,–
Fc1ccc(-c2ncn(CCCN3CCOCC3)c2-c2cccnc2)cc1 [SB-211743],1%,0%,11%,0%,0%,3%,20%,0%,0%,0%,–,–,–,–,–,–,–,–,–,–
